# NSD2 HMT inh = blocks human histone methyltransferase NSD2; inhibition, % at 12.5 µM; NSD2 peptide methylation, AlphaScreen, 120 min; O96028; 310,000 tested, 0.54% active; in the data active = inhibition above about 50%
# PglD DTNB = blocks C. jejuni PglD acetyltransferase activity; purified PglD enzyme, DTNB colorimetric CoA detection; inhibition, % at 12.5 µM; 360,000 tested, 0.098% active; AID 602405; in the data active = inhibition above about 16%, passing the limit was not always enough
# Env fusion inh = blocks HIV Env-driven cell-cell fusion | HeLa-JRFL Env/CEM21 cell fusion, luciferase | inhibition, % at 12.3 µM | 360,000 tested, 1.1% active | AID 651610;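 active = mean replicate inhibition score of at least 50 and every replicate individually at or above 50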;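 note: 0% = plate neutral controls and 100% = maraviroc near 300 nM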
# ALR H2O2 inh = inhibitors of human sulfhydryl oxidase ALR. P55789. purified ALR, DTT oxidation, H2O2 HRP-luminol luminescence. inhibition, % (no concentration beside the values). 290,000 tested, 3.8% active;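 active = mean replicate inhibition above about 79%, with every replicate also reaching it, limit read from the data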
# CASP6 VEID inh = inhibitors of human caspase-6. P55212. 350,000 tested, 0.53% active. inhibition, % at 12.5 µM. purified caspase-6, Z-VEID-R110 cleavage fluorescence;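 active = mean inhibition across replicates at least about 35%, with every replicate also reaching that limit, limit read from the data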;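 note: 0% = median of neutral control wells and 100% = no fluorescence left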
# F508del corr = CFTR F508del correction in bronchial cells. CFBE cells, YFP halide quenching; stimulated with forskolin plus potentiator P3; % fluorescence drop versus neutral controls. activity (quench increase), % at 7.58 µM. 350,000 tested, 0.36% active. AID 720511;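 active = mean added fluorescence quench of at least 8% versus neutral control, with both replicates also reaching 8%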;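 note: cells transiently co-express mutant CFTR-F508del with the halide-sensitive YFP; corrector assay measuring rescue of mutant channel to the surface after 24 h compound exposure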
# Starred values were filed as active, the others as inactive; · = not tested or not shown; [ ] = another dose, or the depositor's remark. Only some compounds are listed: those with a hit (about 4.1% of all), similar ones and a draw of the others.
SMILES,NSD2 HMT inh,PglD DTNB,Env fusion inh,ALR H2O2 inh,CASP6 VEID inh,F508del corr
Cc1ccc(CN(C)C(=O)CCc2nc3sc4c(c3c(=O)[nH]2)CCCC4)o1,-5.1,-1.3,·,98.2*,7.3,-1.8
COc1ccc(S(=O)(=O)N(C)C[C@@H]2Oc3c(NC(=O)Nc4ccccc4)cccc3C(=O)N([C@H](C)CO)C[C@@H]2C)cc1,·,·,8.7[16.7 µM],·,·,-1.0
COc1ccc(C(=O)NCC(c2ccco2)N2CCCC2)cc1S(=O)(=O)N1CCCCC1C (stereo unspecified),4.0,5.9,·,-0.5,52.6*,3.0
Cc1cccc(S(=O)(=O)N[C@@H]2CC[C@H](CCNC(=O)CCN3CCCCC3)O[C@@H]2CO)c1,·,0.6,11.0[16.7 µM],·,0.3,0.8
O=C1/C(=C/c2cccc([N+](=O)[O-])c2)CCc2ccccc21,2.4,·,-15.3,-4.9,·,·
COc1ccc(Cn2nnnc2C(c2ccc3ncccc3c2)N2CCN(C3CCCCC3)CC2)cc1 (stereo unspecified),-1.5,·,-21.3,-10.4,3.3,-4.6
O=C(O)Cc1cn(Cc2ccc(F)cc2)c2ccccc12,2.7,·,-7.4,26.7,2.1,·
COc1ccc(S(=O)(=O)N(C)C[C@H]2Oc3c(NS(=O)(=O)c4c(C)noc4C)cccc3C(=O)N([C@H](C)CO)C[C@H]2C)cc1,·,-2.5,23.8[16.7 µM],·,·,-0.2
c1ccc(CCNc2ccc3ncc(-c4cccc5ccccc45)n3n2)nc1,-1.5,2.1,35.1,·,57.1*,-1.0
Cc1cc(NC(=O)COc2ccc3ccccc3c2)no1,0.2,-6.2,-14.9,-7.7,·,-2.2
Cc1ccc(C(=O)C2=C(O)C(=O)N(Cc3cccnc3)C2c2ccc(Cl)c(Cl)c2)o1 (stereo unspecified),·,·,·,87.6*,·,·
Cc1ccc(C)c(NC(=S)Nc2cccnc2)c1,-0.5,·,-3.8,34.8,-0.5,-1.1
CO[C@H]1CN(C)C(=O)c2cc(NC(=O)C3CC3)ccc2OC[C@H](C)N(C(=O)C2CCCCC2)C[C@@H]1C,·,·,·,·,1.3,-1.9
CCCCC(CCC(=O)O)(C(=O)OCC)c1csc(Nc2ccccc2)n1 (stereo unspecified),-2.2,-3.7,·,95.8*,·,·
C[C@@H]1CN([C@H](C)CO)C(=O)c2cc(NS(=O)(=O)c3cn(C)cn3)ccc2O[C@@H](C)CCCCO[C@@H]1CN(C)S(=O)(=O)c1ccccc1,·,-2.5,-7.0[16.7 µM],·,0.9,-3.1
CCC(=O)N1CCN=C1SCc1cccc(F)c1,0.5,0.4,-0.3,96.5*,0.4,-3.2
